Measurements taken from PubChem BioAssay (NCI).
This is part of a sample that, as a whole, favours compounds with a hit. Of some 83,000 tested, about 20% had one in any assay.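 Compound tested at a single concentration for 48 hours in 96-well plates; a percent growth value below 10 was scored as active.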 Unmarked numbers belong to inactive results. Calls of active or inactive are those of the source.

Assays:
Assay in all cases: NCI-60 one-dose screen, 48 h (100 = growth as untreated, 0 = no growth, -100 = all killed)
Conditions in all cases: 10 µM unless noted
NCI-H23 lung = system: NCI-H23 lung
NCI-H226 lung = system: NCI-H226 lung
NCI-H322M lung = system: NCI-H322M lung
HOP-62 NSCLC = system: HOP-62 NSCLC
NCI-H460 lung = system: NCI-H460 lung
HOP-92 NSCLC = system: HOP-92 NSCLC
NCI-H522 lung = system: NCI-H522 lung
786-0 renal = system: 786-0 renal
COLO 205 colon = system: COLO 205 colon
DU-145 prostate = system: DU-145 prostate
K-562 leukemia = system: K-562 leukemia
MALME-3M melanoma = system: MALME-3M melanoma
MDA-MB-231 breast = system: MDA-MB-231 breast
RXF 393 renal = system: RXF 393 renal
SF-268 CNS = system: SF-268 CNS
SF-295 CNS = system: SF-295 CNS
SF-539 CNS = system: SF-539 CNS
UACC-257 melanoma = system: UACC-257 melanoma
M14 melanoma = system: M14 melanoma
A549/ATCC NSCLC = system: A549/ATCC NSCLC

| SMILES | growth (NCI-H23 lung) [%] | growth (NCI-H226 lung) [%] | growth (NCI-H322M lung) [%] | growth (HOP-62 NSCLC) | growth (NCI-H460 lung) | growth (HOP-92 NSCLC) | growth (NCI-H522 lung) [%] | growth (786-0 renal) | growth (COLO 205 colon) | growth (DU-145 prostate) | growth (K-562 leukemia) | growth (MALME-3M melanoma) | growth (MDA-MB-231 breast) | growth (RXF 393 renal) | growth (SF-268 CNS) [%] | growth (SF-295 CNS) | growth (SF-539 CNS) | growth (UACC-257 melanoma) [%] | growth (M14 melanoma) | growth (A549/ATCC NSCLC) [%] |
| --- | --- | --- | --- | --- | --- | --- | --- | --- | --- | --- | --- | --- | --- | --- | --- | --- | --- | --- | --- | --- |
| Cc1c(C(C)(C)C)cc(C(C)(C)C)c2c1CN(C)CO2 | 102 | 111 | 105 | 103% | 123% | 112% | 93.4 | 105% | 105% | 112% | 99.4% | 95.5% | 110% | 122% | 103 | 103% | 103% | 99.5 | 118% |  |
| Cc1ccc2[nH]c3nc4cccnc4c(C)c3c2c1 | 36.5 | 77.9 | 44.4 | 63.2% | 11.4% | 115% | 70.3 | 107% | 101% | 102% | 89.1% | 127% | 37.1% | 84.7% | 92.3 | 99.9% | 76.2% | 112 | 103% |  |
| COC(=O)/C=C/C(=O)c1cc(C)cc(C)c1O | 97.5 | 102 | 101 | 96.6% | 111% | 113% | 92.9 | 100% | 108% | 103% | 103% | 95.7% | 114% | 116% | 95.9 | 93.5% | 99.5% | 99.8 | 102% |  |
| CN(C)CCNc1nc2ccccc2c2c(=O)c3ccccc3sc12 | 31.8 | 36.5 | 43.1 | 21.7% | 1.33% (active) | 4.02% (active) | 14.4 | 28.6% | -79.6% (active) | 8.96% (active) | -35.1% (active) | 12.2% | -11.6% (active) | 6.42% (active) | 26.3 | 0.247% (active) | 36.7% | 28.8 | -54.7% (active) |  |
| CC(C)(C)C(=O)/C=c1/[nH]c(=O)/c(=C/c2ccccc2O)s1 | 73.1 | 76.4 | 71.7 | 46% | 23.8% | 80.4% | 26.8 | 87.3% | 89.1% | 78.6% |  | 66.4% | 58.1% | 62.7% | 61 | 60.6% | 60.1% | 82.1 | 30.4% |  |
| NN=C(c1ccc(Cl)cc1)c1ccc(Cl)cc1 | 94.3 | 108 | 123 | 108% | 111% |  | 106 | 104% | 110% | 116% | 105% | 121% | 106% | 109% | 96.6 | 91.1% | 104% | 94.5 | 106% | 82.2 |
| Nc1nccc2c1ccn2-c1ccc(NC(=O)c2ccc(N3CCOCC3)c(C(F)(F)F)c2)cc1 | 33 | 63.1 | 38.9 | -43% (active) | 1.76% (active) |  | 23.1 | -45.5% (active) | -54.7% (active) | 48.3% | 1.22% (active) | -18.1% (active) | -3.15% (active) | -77.4% (active) | 18.2 | -59.6% (active) | 7.48% (active) | 32.7 | -61.8% (active) | 11.9 |
| CCn1cc(C(=O)O)c(=O)c2cc(F)c(N3CCN(CC(=O)Nc4ccc(C(C)=O)cc4)CC3)cc21 | 93 | 86.3 | 101 | 101% | 107% | 92.8% | 96.9 | 98% | 121% | 111% | 94.6% | 105% | 100% | 102% | 102 | 103% | 98% | 93.1 | 102% |  |
